Laboratory results as given in the supplement of paper PMC8726507.
Unmarked numbers belong to inactive results.

Each compound was assayed on Plasmodium falciparum NF54-HGL (transmission to Anopheles stephensi) (assay: percentage of barcode signal found in uninfected mosquitoes (transmission-blocking activity); higher = stronger blocking of transmission to mosquito, active = 80 or more). Details: 10 µM; gametocyte preincubation time 24 h; readout time post-feed 8 days.
Method: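 The mixture was fed to Anopheles stephensi in 96-well plates as blood meals tagged with DNA-barcoded Asaia bacteria. Eight days later, mosquitoes were classed infected or uninfected by luminescence (mean + 5 SD of unfed controls). Barcodes were quantified by Luminex MagPlex-TAG in the pooled uninfected and infected Asaia cultures, background-corrected, and the score is % of barcode signal in uninfected mosquitoes = 100*Iu/(Iu+Ii).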

For `c1ccc(Oc2ccc(-c3cc(C4CCOCC4)[nH]n3)cc2)cc1`, which “percentage of barcode signal found in uninfected mosquitoes” value (from here on “percentage of barcode signal found”) is on record?
The value was 10.6%.

How did the “percentage of barcode signal found” value turn out when `Cc1cc(Nc2ccncc2)n2nc(C)c(-c3ccccc3Cl)c2n1` was run?
Its value is 53.9%.

How did the “percentage of barcode signal found” value turn out when `FC(F)(F)c1nnc2ccc(Cl)nn12` was run?
Its value is 20.5%.

Which “percentage of barcode signal found” value does the source give for `COc1cc2ncnc(NC3CCN(Cc4ccccc4)CC3)c2cc1OC` here?
The value was 31%.

For `CN1CCN(c2nccc3nc(-c4ccc(F)c(F)c4)[nH]c23)CC1`, which “percentage of barcode signal found” value is on record?
The value was 97.2% (active).

`Cc1cnc(CCNC(=O)c2cc(-c3ccc(Cl)cc3)cs2)[nH]1` was tested. Which “percentage of barcode signal found” value did it give?
The value was 7.14%.

With `COc1cccc2c(C)nc(N=C(N)N)nc12` as the compound, how does the “percentage of barcode signal found” value read?
The value was 24.9%.

Which “percentage of barcode signal found” value does the source give for `Clc1cccc(C(c2ccc(CN3CCNCC3)cc2)n2ccnc2)c1` (stereo not drawn) here?
Its value is 89.4% (active).

How did the “percentage of barcode signal found” value turn out when `COc1cncc(-c2cncc(N3CCN(c4ccncc4)CC3)n2)c1` was run?
The value was 63.9%.

`O=C(c1[nH]nc2c1CCCC2)N1CCN(Cc2ccc3c(c2)OCO3)CC1` was tested. Which “percentage of barcode signal found” value did it give?
Its value is 9.05%.

`O=C(NC1CC1)c1ccc(CSCc2ccccc2Cl)o1` was tested. Which “percentage of barcode signal found” value did it give?
Its value is 36.9%.

With `COc1nc2ccc(Br)cc2cc1[C@@H](c1ccccc1)[C@@](O)(CCN(C)C)c1cccc2ccccc12` as the compound, how does the “percentage of barcode signal found” value read?
Its value is -3.2%.

With `COc1ccc(Cl)cc1NC(=O)CN(C)C(=O)c1cnn(-c2ccccc2)n1` as the compound, how does the “percentage of barcode signal found” value read?
The value was 64.6%.
